Among the data in PubChem BioAssay AID431 (Sanford-Burnham Center for Chemical Genomics, 2006) are cytotoxicity values, retold here.

Several values for one entry are separate records, joined by “and”; a condition that tells them apart may be missing. Identical values can stand only once. The whole screen tested about 63,000 compounds, of which about 1,100 (1.7%) were called active.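 Rule for the calls: active = compounds whose percent cytotoxicity in the single-dose primary screen, scaled between solvent and toxic-drug controls, exceeds 50; inactive = the rest.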 The full list was thinned out, with actives kept by preference. Measured potencies and affinities stand elsewhere.

This assay is described as follows: cytotoxicity in KRAS-transformed pancreatic duct cells, primary screen, cell-based, fluorescence, HTS (AID 431).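 Note: 0% = DMSO solvent wells and 100% = doxorubicin-treated wells.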 The following applies: HPDE-C7K KRASV12 cells, Alamar Blue viability, 48 h; at 10 µM; hits give high values. (In general: Resazurin is reduced to fluorescent resorufin, in cell work by metabolically active cells.)
As for `CCOC(=O)N1CCC(NC(=O)c2cc(C(=O)Nc3ccc(OCC)cc3)ccc2CO)CC1`, the cytotoxicity is 1.5% (inactive).

In the case of `CCOc1ccccc1NC(=O)CN(c1cc(C)cc(C)c1)S(=O)(=O)c1c(C)noc1C`, the cytotoxicity is -9.2% (inactive).

`COc1ccccc1-c1cc(C(=O)Nc2cc(C)on2)no1`: the cytotoxicity is 6.8% (inactive).

With `CC(C)CCNc1ncnc2c1nnn2Cc1ccccc1Cl`, the cytotoxicity is -8.2% (inactive).

With `COc1cccc(-c2nc(N3CCCCC3C)c3ccccc3n2)c1O` (configuration not stated), the cytotoxicity is 63.1% (active).

As for `COC(=O)c1[nH]c(C)c(/C(O)=C2\C(=O)C(=O)N(CCN(C)C)C2c2cc(OC)ccc2OC)c1C` (configuration not stated), the cytotoxicity was -7.9% (inactive).

On to `CCC1S/C(=C(\C#N)C(=O)NCc2ccco2)N(c2ccc(F)cc2)C1=O` (configuration not stated), for which the cytotoxicity is -16.6% (inactive).

`CC(C)(C)NC(=O)c1ccc(COc2ccccc2Br)o1`: the cytotoxicity is -20.3% (inactive).

As to `N#C/C(C(=O)N1CCOCC1)=C1\Nc2ccccc2S1`, the cytotoxicity is 14.5% (inactive).

As for `O=C(Nc1ccc(N2CCN(Cc3ccccc3Cl)CC2)cc1)c1cccnc1`, the cytotoxicity is 16.7% (inactive).

As for `COc1ccc(OC)c(NC(=O)c2cc3n(n2)C(C(F)(F)F)CC(c2ccc4c(c2)OCO4)N3)c1` (configuration not stated), the cytotoxicity was 42.4% (inactive).

For the molecule `Cc1ccc(/C=c2\sc3nc(-c4ccccc4Br)nn3c2=O)o1`, the cytotoxicity is 8.5% (inactive).

As to `COc1ccccc1NC(C)=O`, the cytotoxicity is -2.1% (inactive).

Turning to `Oc1ccc(-c2[nH]ncc2-c2ccc(Cl)cc2)c(O)c1`, the cytotoxicity was 49.9% (inactive).

With `O=C(/C=C/Nc1cccc(O)c1)c1ccccc1`, the cytotoxicity is 15% (inactive).

Turning to `c1ccc(-c2cc(-c3nn4c(-c5ccco5)nnc4s3)c3ccccc3n2)cc1`, the cytotoxicity was 51.3% (active).

For `Cc1ccc(N)c(C(O)(C(F)(F)F)C(F)(F)F)c1`, the cytotoxicity is -9.9% (inactive).

`CC(C)NC(=O)CN(C(=O)CCC(=O)Nc1ccccn1)c1ccc(F)c(Cl)c1`: the cytotoxicity is 2.5% (inactive).

Consider `O=C(Oc1c(Cl)cc(Cl)c2cccnc12)N1CCCCC1`, for which the cytotoxicity is 10.8% (inactive).

With `COc1cc2nc(N3CCN(C(=O)C4CCCO4)CC3)nc(N)c2cc1OC` (configuration not stated), the cytotoxicity is -6.8% (inactive) and -0.8% (inactive).

Take `Oc1ccccc1-c1nc(N2CCN(Cc3ccccc3)CC2)c2ccccc2n1`: the cytotoxicity was 13% (inactive).

Consider `Cc1ccc(C)n1-c1ncn[nH]1`, for which the cytotoxicity is 1.3% (inactive).

On to `O=C(Nc1ccc(Cl)cc1)N1CCN(c2ccc3nnc(-c4ccc(F)cc4)n3n2)CC1`, for which the cytotoxicity is 58.7% (active).

`CCN(CC)C(=O)CSC1=C(C#N)C(c2ccco2)C(C(=O)OCCOC)=C(C)N1` (configuration not stated): the cytotoxicity was -15.8% (inactive).

Take `CCOC(=O)C1=C(N)n2c(s/c(=C\c3ccco3)c2=O)=C(C(=O)OC(C)C)C1c1ccco1` (configuration not stated): the cytotoxicity was 0.1% (inactive).

Turning to `O=c1n(Cc2ccccc2Cl)c2sc3c(c2c2ncnn12)CCCC3`, the cytotoxicity is -12.2% (inactive).

Consider `COc1ccc2c3c(cccc13)OCC2=O`, for which the cytotoxicity was 18.6% (inactive).

For `COc1c(C)cc(Br)cc1C(=O)Nc1ccc(N2CCN(S(C)(=O)=O)CC2)cc1`, the cytotoxicity was 1.2% (inactive).

Regarding `NC(=O)CN1C(=O)C(O)(CC(=O)c2ccccc2O)c2ccccc21` (configuration not stated), the cytotoxicity is -20.7% (inactive).

`CCOC(=O)N1CCN(C(=O)c2ccc3c(c2)N(CC)CCS3)CC1`: the cytotoxicity is 1% (inactive).

As for `CC(C)Sc1nc(NCc2ccco2)c2c3c(sc2n1)COC(C)(C)C3`, the cytotoxicity was 68.5% (active).

`COc1ccc(C(=O)Oc2c(CN3CCOCC3)cc(Cl)c3cccnc23)cc1OC`: the cytotoxicity is 13.7% (inactive).

Turning to `CN(C)Cc1c(O)ccc2occ(C(=O)c3ccccc3)c12`, the cytotoxicity is 6.6% (inactive).

Take `CNc1sc(C(=O)c2cccs2)c(N)c1-c1nc2ccccc2s1`: the cytotoxicity is 33.2% (inactive).

Take `Cc1nc(SCC(=O)Nc2ccc(C)c(F)c2)c2oc3ccccc3c2n1`: the cytotoxicity is 24.5% (inactive).

Regarding `OCCN1CCN(C(c2cccs2)c2ccc3cccnc3c2O)CC1` (configuration not stated), the cytotoxicity is 83.8% (active).

In the case of `O=C(Nc1ccccc1C(F)(F)F)N1CCN(c2ccc3nnc(-c4ccc(F)cc4)n3n2)CC1`, the cytotoxicity is 1.9% (inactive).

For `N#Cc1cc(C(=O)c2cc(Br)ccc2O)cn(C2CC2)c1=O`, the cytotoxicity is 10.6% (inactive).

With `Cc1cccc(N2CCN(C(=O)Cc3c(C(=O)O)[nH]c4ccc(Cl)cc34)CC2)c1C`, the cytotoxicity was 57.9% (active).

On to `CC(=O)c1c(C)nc(-c2ccc3c(c2)OCO3)n1O`, for which the cytotoxicity was -5.4% (inactive).

Regarding `O=C(NC1CCCCC1)c1ccc(S(=O)(=O)NCc2ccco2)cc1`, the cytotoxicity was -0.5% (inactive).

For `O=C(COc1ccccc1Br)NCc1ccco1`, the cytotoxicity is -11.3% (inactive).

Consider `CCCCC(=O)c1c(O)c2ccccc2oc1=O`, for which the cytotoxicity was 17.2% (inactive).

Regarding `CC(C)(C)OC(=O)NCCc1nnc(SCC(=O)c2ccc(Cl)cc2)o1`, the cytotoxicity is 3.8% (inactive).

Take `O=C(COc1ncnc2ccc(Br)cc12)Nc1ccc(N2CCOCC2)cc1`: the cytotoxicity was -7.7% (inactive).

Consider `COc1cc(CC(=O)NCc2ccc3c(c2)OCO3)cc(OC)c1OC`, for which the cytotoxicity is -11.8% (inactive).

On to `CCN(CC)C(=O)c1sc(NC(=O)Cc2cccs2)c(C#N)c1C`, for which the cytotoxicity was -10.4% (inactive).

On to `Cc1cc(C(=O)CSc2nnc(-c3ccccc3)n2C)c(C)n1C`, for which the cytotoxicity is 16.6% (inactive).

As to `NS(=O)(=O)c1ccc(S(=O)(=O)N(Cc2ccccc2F)CC2CCCO2)cc1` (configuration not stated), the cytotoxicity is 4% (inactive).

Turning to `Cc1ccc(C(C)C)c(OCc2nnc3n2CCCCC3)c1`, the cytotoxicity was -8.3% (inactive).

On to `COC(=O)c1cccc(NC(=O)C2COc3ccccc3O2)c1` (configuration not stated), for which the cytotoxicity was -26.2% (inactive).

Take `Cc1ccc(-n2ncc3c(NCc4ccco4)ncnc32)c(C)c1`: the cytotoxicity was 5.4% (inactive).

With `Cc1cccc(S(=O)(=O)c2c(N)n(/N=C/c3ccco3)c3nc4ccccc4nc23)c1`, the cytotoxicity is 17.6% (inactive).

For `Cc1cc2c(=O)n(Cc3ccco3)c(SCC(=O)NCc3ccco3)nc2s1`, the cytotoxicity is -12.9% (inactive).

With `CC(c1ccccc1)n1cc(C(=O)NCc2ccccn2)nn1` (configuration not stated), the cytotoxicity was -7.5% (inactive).

As to `O=S(=O)(c1ccc(-c2cn3ccccc3n2)cc1)N1CCOCC1`, the cytotoxicity was -9.8% (inactive).

For `COc1ccc(CC(=O)N2CCNC2=O)cc1`, the cytotoxicity was -17.1% (inactive).

In the case of `COc1ccc(CCNC(=O)CN2CCN(c3cccc(Cl)c3)CC2)cc1OC`, the cytotoxicity is 8.7% (inactive).

For the molecule `Cc1ccc(SCc2[nH]nc3c2C(c2ccc(C)o2)C(C#N)=C(N)O3)cc1` (configuration not stated), the cytotoxicity was 10.8% (inactive).

As for `Cc1sc2nc(CN3CCOCC3)nc(N3CCC(C(N)=O)CC3)c2c1C`, the cytotoxicity was 2.3% (inactive).

As for `On1cnnc1-c1ccccc1`, the cytotoxicity was -12.7% (inactive).

Turning to `COc1ccc(C2N=C(Nc3ccc(C)cc3)Nc3nc(C)cc(=O)n32)cc1` (configuration not stated), the cytotoxicity is 2.4% (inactive).

As for `O=C(O)c1ccc(N2CCCCC2)cc1`, the cytotoxicity was -1.2% (inactive).

Turning to `O=C(Nc1ccccc1C(F)(F)F)c1cc(S(=O)(=O)N2CCOCC2)ccc1F`, the cytotoxicity was 24.1% (inactive).

For the molecule `O=C(OCc1nnc(-c2ccccc2)o1)c1ccc2c(c1)OCCO2`, the cytotoxicity is 5.4% (inactive).

On to `CC1(C)CC(n2c(NCCO)nc3c(c2=O)C2(CCCC2)Cc2ccccc2-3)CCO1` (configuration not stated), for which the cytotoxicity was 64.4% (active).

For `O=C(NCC1CCCO1)c1sc(=S)n2c1[nH]c(=O)c1ccc(C(=O)N3CCCCC3)cc12` (configuration not stated), the cytotoxicity was 5.2% (inactive).

In the case of `FC(F)(F)c1cc(-c2ccco2)nc(NCc2ccccc2)n1`, the cytotoxicity was 8.4% (inactive).

In the case of `COc1ccc(-c2nc(N)ncc2-c2csc(C)n2)c(O)c1`, the cytotoxicity was -17.5% (inactive).

As for `COc1ccc(-n2nnc3c(SCC(=O)NCC4CCCO4)ncnc32)cc1` (configuration not stated), the cytotoxicity is 2.8% (inactive).

For `OC(Cn1cncn1)c1ccc(Cl)cc1Cl` (configuration not stated), the cytotoxicity was 1.1% (inactive).

Take `CC(C)c1nc(SCc2c(F)cccc2Cl)c2c(=O)n(C)c(=O)n(C)c2n1`: the cytotoxicity was 70.4% (active).

In the case of `Cc1ccc2c(c1)c1ncnc(N3CCOCC3)c1n2C`, the cytotoxicity is -7.1% (inactive).

Regarding `COC(=O)C(C(=O)OC)=C(/C=C/N(C)C)N(C)C`, the cytotoxicity is 0.2% (inactive).

Consider `CC(C)c1c(O)nc(SCc2ccccc2)[nH]c1=O`, for which the cytotoxicity was -18% (inactive).

On to `C=CCn1cnc2c(c1=O)c1nc3ccccc3nc1n2-c1ccccc1`, for which the cytotoxicity is -1.9% (inactive).

For `Cc1cccc2nc(Cn3c(=O)n(CCC(=O)NCc4ccco4)c(=O)c4sccc43)cc(=O)n12`, the cytotoxicity is 2.4% (inactive).

With `O=C(Nc1ccc(F)cc1)N1CCN(C/C=C/c2ccccc2)CC1`, the cytotoxicity is 25.8% (inactive).

Turning to `Cc1ccc(-n2ncc3c(N4CCCC4)ncnc32)c(C)c1`, the cytotoxicity was 1.2% (inactive).

Regarding `COC(=O)C1C(=O)C2=C(CC1C)NC(=O)CC2c1ccc(O)c(OC)c1` (configuration not stated), the cytotoxicity was -9.5% (inactive).

For the molecule `O=C(/C=C/N1CCOCC1)c1coc2ccccc12`, the cytotoxicity is -4.5% (inactive).

With `COc1ccc2c(c1)c(=O)c(Br)c(C)n2Cc1ccccc1`, the cytotoxicity was 0.5% (inactive).

`CCC(C)C(NC(=O)c1ccccc1NC(=O)c1ccco1)C(=O)O` (configuration not stated): the cytotoxicity was 1.4% (inactive).

With `O=C(CN(Cc1ccco1)C(=O)CNS(=O)(=O)c1ccc(Cl)cc1)NCc1ccc(F)cc1`, the cytotoxicity is 77.7% (active).

`CC(C)Cc1nc(N2CCN(C(=O)c3ccco3)CC2)c(C#N)c2c1CCC2`: the cytotoxicity was 63.2% (active).

Take `COc1cccc(C(=O)N(CN2CCCC2=O)c2cccc(Cl)c2)c1`: the cytotoxicity is -17.4% (inactive).

`O=C(Nc1ccc(N2CCOCC2)c(Cl)c1)c1cccc(F)c1`: the cytotoxicity is 31.3% (inactive).

As for `Cn1c(NCCCO)nc2c(c1=O)C1(CCCCC1)Cc1ccccc1-2`, the cytotoxicity is 51.9% (active).

`Cc1c(NC(=O)CSc2nnnn2Cc2ccccc2)c(=O)n(-c2ccccc2)n1C`: the cytotoxicity was -13.5% (inactive).

`CC1=Nn2c(nnc2-c2n[nH]c3c2CCC3)SC1`: the cytotoxicity was -0.7% (inactive).

For `CCN1CCN(c2ncnc3c2cnn3-c2ccc(C)cc2C)CC1`, the cytotoxicity was 11.6% (inactive).

With `Cc1ccc(C(=O)CSc2nnc(CNc3nc(-c4ccccc4)cs3)n2C)cc1`, the cytotoxicity was 4.1% (inactive).

Consider `CCCc1cc(=O)[nH]c(SCC(=O)c2cc(C)n(CCOC)c2C)n1`, for which the cytotoxicity is 1.9% (inactive).

Regarding `COc1ccc(NC(=O)CC2C(=O)N(c3ccc(OC)cc3)C(=O)N2CCN2CCN(C)CC2)cc1` (configuration not stated), the cytotoxicity is -7.8% (inactive).

Regarding `Cc1[nH]c2ccc(-c3nnc(SCC(=O)c4ccccc4F)o3)cc2c1C`, the cytotoxicity was 78.5% (active).

`Cc1ccc(C(=O)NCc2ccco2)cc1S(=O)(=O)N1CCCCC1`: the cytotoxicity is -20.4% (inactive).

For the molecule `CC1(N2CCOCC2)CC2(O)C(=[N+]1[O-])CCc1nonc12` (configuration not stated), the cytotoxicity was 17.7% (inactive).

For the molecule `O=C(CCN1CCN(CCC(=O)c2ccccc2)CC1)c1ccccc1`, the cytotoxicity is -9.4% (inactive).

On to `COc1ccc(-c2nc3c(c(=O)n(C)c(=O)n3C)n2CC2CC(c3ccccc3)=NO2)cc1OC` (configuration not stated), for which the cytotoxicity was 53.3% (active).

On to `O=C(Cc1cccs1)NCc1ccc2c(c1)OCO2`, for which the cytotoxicity was -5.9% (inactive).

Consider `COc1ccc(C(=O)c2ccc(OC)c(N)c2)cc1N`, for which the cytotoxicity is 66.7% (active).

For `CCCC(=O)NCCCCNC(=O)CCC`, the cytotoxicity was -12.2% (inactive).
